Over roughly 1,100 compounds, “Wnt reporter firefly/Renilla luciferase ratio relative to plate median” has its median near 1.1; the highest 2% begin near 1.6. The sample as a whole holds a higher share of the highest values than the screen did.
Tested on: HEK293T (UBE3A T485A transfected, BAR Wnt reporter)
Experiment: Wnt reporter firefly/Renilla luciferase ratio relative to plate median (fold (linear ratio)); higher = more Wnt/beta-catenin reporter activation
Details: 24 h
Method in brief: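 HEK293T cells were grown in DMEM with 10% FBS at 37°C and 5% CO2, at 4500 cells/well in white 384-well plates. They were transfected with a BAR firefly luciferase Wnt reporter, TK-Renilla and an expression plasmid using Fugene 6. Four hours later, robots dosed the chemicals at 0.01–100 uM for 24 h, followed by Dual-Glo luciferase readout. Wnt activity (firefly/Renilla ratio) and cell health (raw Renilla) were median-centred per plate, averaged over four biological replicates.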

Structure (SMILES) | Wnt reporter firefly/Renilla luciferase ratio (concentration: 0.1 uM) | Wnt reporter firefly/Renilla luciferase ratio (concentration: 1 uM) | Wnt reporter firefly/Renilla luciferase ratio (concentration: 10 uM) | Wnt reporter firefly/Renilla luciferase ratio (concentration: 100 uM) | Wnt reporter firefly/Renilla luciferase ratio (concentration: 0.01 uM)
CC(=O)c1ccc2c(c1)[C@H](NC(=O)c1ccc(F)cc1)[C@@H](O)C(C)(C)O2 [Carabersat] | 1.27 | 1.07 | 1.04 | 1.43 | 
COc1ccc2sc(C(=O)Nc3nnn[n-]3)c(OC(C)C)c2c1.[Na+] | 1.08 | 1.08 | 1.35 |  | 
COc1c(N2CC3CCCNC3C2)c(F)cc2c(=O)c(C(=O)O)cn(C3CC3)c12 (centres undefined) [Moxifloxacin] | 1.02 | 1.07 | 0.95 | 0.752 | 0.907
Cc1cc2c(cc1C(F)(F)F)N(C(=O)Nc1ccc(Oc3cccnc3C)nc1)CC2.Cl | 1.03 | 1.4 | 0.768 | 0.554 | 
c1ccc(C(O[C@@H]2CCCN(CCc3ccc4c(c3)OCO4)C2)c2ccccc2)cc1 [Zamifenacin] | 1.15 | 1.05 | 0.996 | 1.13 | 
CC(C)COC(=O)CCCCC(=O)OCC(C)C [Diisobutyl adipate] | 1.11 | 1.15 | 1.28 | 1.44 | 
COc1ccc(S(=O)(=O)N2C(=O)[C@@](c3ccccc3OC)(N3C[C@H](O)C[C@H]3C(=O)N(C)C)c3cc(Cl)ccc32)c(OC)c1 [Nelivaptan] | 1.09 | 0.857 | 0.612 | 0.355 | 
Nc1ccc2c(c1)C(=O)c1ccccc1C2=O [2-Aminoanthraquinone] | 1.06 | 1.2 | 1.28 | 1.58 | 
CC(=O)Oc1ccccc1C(=O)O [Aspirin] | 1.2 | 1.04 | 1.15 | 0.812 | 
CC/C(=C(\c1ccccc1)c1ccc(OCCN(C)C)cc1)c1ccccc1.O=C(O)CC(O)(CC(=O)O)C(=O)O [Tamoxifen citrate] | 0.922 | 0.964 | 0.891 | 1.01 | 
CCCCCCC(=O)OCC [Ethyl heptanoate] | 1.14 | 1.05 | 1.47 | 1.14 | 
Cc1cccc(C)c1O [2,6-Dimethylphenol] | 1.32 | 0.992 | 1.45 | 1.16 | 
Cc1cn([C@H]2C=C[C@@H](CO)O2)c(=O)[nH]c1=O [Stavudine] | 1.03 | 1.04 | 0.931 | 1.62 | 
CCOCCOCCO [2-(2-Ethoxyethoxy)ethanol] | 0.833 | 1.24 | 0.948 | 1.26 | 
CCCC(CCC)C(=O)O [Valproic acid] | 0.995 | 1.01 | 1.14 | 1.69 | 1.2
CC(=O)O [Acetic acid] | 1.13 | 1.09 | 1.46 | 1.17 | 
CCN(Cc1cccc(S(=O)(=O)[O-])c1)c1ccc(C(=C2C=CC(=[N+](CC)Cc3cccc(S(=O)(=O)[O-])c3)C=C2)c2ccccc2S(=O)(=O)[O-])cc1.[Na+].[Na+] | 0.943 | 1.04 | 0.706 | 0.433 | 
